This note sets out measurements from PubChem BioAssay (NCI).

The panel holds about 83,000 compounds, 20% with a hit somewhere; the sample as a whole holds those more often.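 96-well plates, one dose, 48 hours. Percent growth reported; active if below 10.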 Calls of active or inactive are those of the source.

In the assay the test system is UO-31 renal. Description: NCI-60 one-dose screen, 48 h (100 = growth as untreated, 0 = no growth, -100 = all killed). The settings on record: 10 µM unless noted.
Take `C=CCn1c(SCC(=O)Nc2ccc(C(=O)/C=C/c3ccc(Cl)cc3)cc2)nnc1-c1c[nH]c2ccccc12`: the growth is 47.8% (inactive).

With `O=C(NNc1nc2cc(F)c(F)cc2n2c(CN3CC4CNCC4C3)ccc12)c1cnccn1` (stereo not drawn), the growth is 14.1% (inactive).

On to `COc1ccc2c(c1)c(CC(=O)[Se]CC#N)c(C)n2C(=O)c1ccc(Cl)cc1`, for which the growth is -3.23% (active).

`O=C(NNc1nc2cc(F)ccc2n2c(CN3CCC(O)C3)ccc12)c1cnccn1` (stereo not drawn): the growth is 11% (inactive).

Take `COc1ccc(COc2ccc(/C=C3\C(=O)Nc4ccccc43)cc2OC)cc1`: the growth is 80.4% (inactive).

For the compound `O=C(NNc1nc2cc(F)ccc2n2c(CO)ccc12)c1cnccn1`, the growth was 8.71% (active).

As to `N#Cc1cn(Cc2ccc(Cl)cc2Cl)c(C(=O)c2ccc(Br)cc2)c1N`, the growth was 81.6% (inactive).

For the compound `O=C(CN1CCN(c2cc(=O)n(-c3ccccc3)c3ccccc23)CC1)Nc1nc(-c2ccccc2)cs1`, the growth was 41.6% (inactive).

In the case of `COc1ccc(CCOc2cc3c(cc2OC)CCN(C(=O)NCc2cocn2)C3c2ccc(C)cc2C)cc1` (stereo not drawn), the growth is 24.7% (inactive).

Take `COc1ccc(Oc2ccc(/C=N/NC(=O)CSc3nc4ccccc4c(=O)n3-c3ccc(Cl)cc3)cc2)cc1`: the growth was 47.7% (inactive).

In the case of `N#Cc1cccc(CN2CCC3=C(C2)C(=O)N(Cc2ccc(Cl)cc2)C2=NCCCN23)c1`, the growth is 37.4% (inactive).

Regarding `O=C(NNc1nc2cc(F)ccc2n2c(CN3CC4CNCC4C3)ccc12)c1cnccn1` (stereo not drawn), the growth was 19.7% (inactive).

Regarding `CCOc1ccccc1NC1=C(Cl)C(=O)c2nc(C)ccc2C1=O`, the growth was -93% (active).

For `CCCCCc1ccc(S(=O)(=O)Nc2cccc(-c3csc(NC(=O)CCCCCN4CCN(CCO)CC4)n3)c2)cc1`, the growth was 88.4% (inactive).

Take `CCOc1ccc(NC2=C(Cl)C(=O)c3nc(C)ccc3C2=O)cc1`: the growth was -65% (active).

For the compound `COc1cc(/C=C2\C(=O)Nc3ccccc32)ccc1OCc1ccc(Cl)cc1`, the growth is 81.3% (inactive).

Consider `COc1cc(-c2nc(SCCC(C)C)nc(NNC(=O)c3ccncc3)c2C#N)cc(OC)c1OC`, for which the growth was 19.3% (inactive).

For `O=C(NNc1nc2cc(F)cc(F)c2n2cccc12)c1cnccn1`, the growth was 18.1% (inactive).

Consider `O=C(CCn1cc[n+](CC(=O)c2ccc(-c3ccccc3)cc2)c1)Nc1cccc2cccnc12`, for which the growth is 88.1% (inactive).

As for `COc1c(N2CC3CCCNC3C2)c(F)cc2c(=O)c(C(=O)N/N=C/c3ccc4c(c3)OCO4)cn(C3CC3)c12` (stereo not drawn), the growth was 64.9% (inactive).

Regarding `COc1ccc(/C=C(/C)c2ccc3ccc(OC)cc3[o+]2)c(O)c1`, the growth was 69.4% (inactive).

As to `CN(C)CCNC(=O)c1ccc(-c2nc3ccc4[nH]ncc4c3c3c2CCC3)cc1`, the growth was 18.2% (inactive).

On to `COc1ccccc1NC1=C(Cl)C(=O)c2nc(C)ccc2C1=O`, for which the growth was -65.7% (active).

Consider `CCNC(=O)N1CCc2cc(OC)c(OCCc3ccc(OC)cc3)cc2C1c1ccc(Cl)cc1C` (stereo not drawn), for which the growth is 28.2% (inactive).

`Cc1cc2nc(C(Cl)Cl)nc(-c3cccs3)n2n1`: the growth was 31% (inactive).

With `CN(C)CCNC(=O)c1ccc(-c2nc3ccc4[nH]ncc4c3c3c2COCC3)cc1`, the growth was 82.9% (inactive).

As for `CN1CCN(Cc2ccc(NC(=O)c3cncc(C#Cc4cnc5ccc(OCC(C)(C)O)nn45)c3)cc2C(F)(F)F)CC1`, the growth is -87.9% (active).

Take `Nc1ncc(-c2ccc3ncnc(Nc4cccc(Cl)c4F)c3c2)cn1`: the growth was 34.6% (inactive).

Take `COc1ccc(/C=C/C(=O)c2cccc(NC(=O)CSc3nc4ccccc4c(=O)n3-c3ccccc3)c2)cc1OC`: the growth was 91.9% (inactive).

Regarding `O=C(NNc1nc2cc(F)ccc2n2c(CN3CCCC3)ccc12)c1cnccn1`, the growth is 18.7% (inactive).

Turning to `CC/C(=C/c1c(O)cccc1OC)c1ccc2c(OC)cccc2[o+]1`, the growth is 93.5% (inactive).

Regarding `CS(=O)(=O)Nc1cc(-c2ccc3ncc(C#N)c(NCc4ccccc4F)c3c2)cnc1Cl`, the growth was 4.65% (active).

For the compound `COc1ccccc1-n1cc(C#N)c(N)c1C(=O)c1ccc(Cl)cc1`, the growth was 77.4% (inactive).

On to `N=c1c2cc(-c3ccccc3)oc2ncn1/N=C/c1ccc(Cl)cc1`, for which the growth is 94% (inactive).

Consider `C=CCn1c(SCC(=O)Nc2ccc(C(=O)/C=C/c3cc(OC)c(OC)c(OC)c3)cc2)nnc1-c1c[nH]c2ccccc12`, for which the growth was 43.5% (inactive).

On to `COC(=O)C[Se]C(=O)Cc1c(C)n(C(=O)c2ccc(Cl)cc2)c2ccc(OC)cc12`, for which the growth was 9.87% (active).

Regarding `COc1ccc(NC2=C(Cl)C(=O)c3nc(C)ccc3C2=O)cc1OC`, the growth is 100% (inactive).

Regarding `NC(N)=Nc1ccc(Oc2cccc(NC(N)=Nc3ccc(I)cc3F)c2)cc1`, the growth is 95.7% (inactive).
